Experimental findings from PubChem BioAssay (EPA / NIEHS) are described below.

Inconclusive results are not listed. The source made the active and inactive calls. The calls were made as follows, unless noted: active = hit-call score of the fitted dose curve at least 0.9, where 1 is the maximum; inconclusive = response in the unintended direction; inactive = score below 0.9.

Experiment [1] has as its target Aryl hydrocarbon receptor (Homo sapiens) (UniProt P35869). Put plainly: ATG_Ahr_CIS: Attagene CIS-FACTORIAL HepG2 Assay for human Aryl Hydrocarbon Receptor (Ahr) (AID 2282930; active = hit-call score of the fitted dose curve at least 0.9, where 1 is the maximum; inactive = score below 0.9). As to conditions: HepG2 AhR cis-factorial reporter transcription; actives raise or lower the signal. An outline of the steps:
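Following 24 h of chemical dosing, transfected HepG2 liver cells with cis-driven reporter units were lysed for RNA; reporter mRNA was quantified via RT-PCR and capillary electrophoresis, and responses fitted bidirectionally from DMSO.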

Experiment [2] can be described thus: ATG_AP_1_CIS: Attagene CIS-FACTORIAL HepG2 Assay for human Activator Protein 1 (AP-1) (AID 2282931; active = hit-call score of the fitted dose curve at least 0.9, where 1 is the maximum; inactive = score below 0.9). As to conditions: HepG2 Attagene cis-factorial AP-1 reporter mRNA; actives raise or lower the signal. An outline of the steps:
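We transfected HepG2 cells transiently with a set of cis-regulated reporter transcription units, dosed them for 24 h, and quantified reporter mRNA via RT-PCR and capillary electrophoresis, scoring gain or loss of signal relative to DMSO.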

Experiment [3] can be described thus: ATG_E_Box_CIS: Attagene CIS-FACTORIAL HepG2 Assay for human Enhancer Box (E-box) (AID 2282936; active = hit-call score of the fitted dose curve at least 0.9, where 1 is the maximum; inactive = score below 0.9). As to conditions: HepG2 E-box cis-reporter transcription, actives raise or lower the signal. An outline of the steps:
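Endogenous transcription factor activity was sensed in human HepG2 liver cells through transfected cis-promoter reporter units. After 24 h of dosing, total RNA was reverse-transcribed and reporter cDNA resolved by capillary electrophoresis.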

A short description of experiment [4]: ATG_M_61_CIS: Attagene CIS-FACTORIAL HepG2 Assay for M61 Transcription Factor (Internal Marker) (AID 2282937; active = hit-call score of the fitted dose curve at least 0.9, where 1 is the maximum; inactive = score below 0.9). As to conditions: HepG2 Attagene CIS-FACTORIAL M61 internal marker reporter; actives raise or lower the signal. In outline: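 Multiplexed reporter mRNA assay, HepG2 human hepatoma cells, 24 h treatment. Signal: FAM-labelled, HpaI-digested RT-PCR fragments by CE. Fit: bidirectional, baseline DMSO.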

Experiment [5] in a line: ATG_GRE_CIS: Attagene CIS-FACTORIAL HepG2 Assay for human Glucocorticoid Response Elements (GRE) (AID 2282947; active = hit-call score of the fitted dose curve at least 0.9, where 1 is the maximum; inactive = score below 0.9). The note with it: HepG2 GRE cis-reporter, Attagene multiplex mRNA; actives raise or lower the signal. In outline:
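Cells (HepG2) bearing transfected cis-promoter reporter transcription units were treated with chemical for 24 hours. Reporter mRNA was measured via RT-PCR with capillary electrophoresis, and activity was fitted in both directions relative to DMSO.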

Experiment [6] deals with Hypoxia-inducible factor 1-alpha (Homo sapiens) (UniProt Q16665). Nature of the experiment: ATG_HIF1a_CIS: Attagene CIS-FACTORIAL HepG2 Assay for human Hypoxia Inducible Factor 1 (HIF1A) (AID 2282951; active = hit-call score of the fitted dose curve at least 0.9, where 1 is the maximum; inactive = score below 0.9). The note with it: HepG2 Attagene cis-factorial HIF1a reporter transcription; actives raise or lower the signal. In outline: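 Cis-element reporter constructs were transiently transfected into HepG2 cells, which were treated for 24 h; reporter RNA was reverse-transcribed, amplified, labelled and resolved by capillary electrophoresis.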
Chain of Hypoxia-inducible factor 1-alpha (Homo sapiens) (Q16665 whole entry, looked up): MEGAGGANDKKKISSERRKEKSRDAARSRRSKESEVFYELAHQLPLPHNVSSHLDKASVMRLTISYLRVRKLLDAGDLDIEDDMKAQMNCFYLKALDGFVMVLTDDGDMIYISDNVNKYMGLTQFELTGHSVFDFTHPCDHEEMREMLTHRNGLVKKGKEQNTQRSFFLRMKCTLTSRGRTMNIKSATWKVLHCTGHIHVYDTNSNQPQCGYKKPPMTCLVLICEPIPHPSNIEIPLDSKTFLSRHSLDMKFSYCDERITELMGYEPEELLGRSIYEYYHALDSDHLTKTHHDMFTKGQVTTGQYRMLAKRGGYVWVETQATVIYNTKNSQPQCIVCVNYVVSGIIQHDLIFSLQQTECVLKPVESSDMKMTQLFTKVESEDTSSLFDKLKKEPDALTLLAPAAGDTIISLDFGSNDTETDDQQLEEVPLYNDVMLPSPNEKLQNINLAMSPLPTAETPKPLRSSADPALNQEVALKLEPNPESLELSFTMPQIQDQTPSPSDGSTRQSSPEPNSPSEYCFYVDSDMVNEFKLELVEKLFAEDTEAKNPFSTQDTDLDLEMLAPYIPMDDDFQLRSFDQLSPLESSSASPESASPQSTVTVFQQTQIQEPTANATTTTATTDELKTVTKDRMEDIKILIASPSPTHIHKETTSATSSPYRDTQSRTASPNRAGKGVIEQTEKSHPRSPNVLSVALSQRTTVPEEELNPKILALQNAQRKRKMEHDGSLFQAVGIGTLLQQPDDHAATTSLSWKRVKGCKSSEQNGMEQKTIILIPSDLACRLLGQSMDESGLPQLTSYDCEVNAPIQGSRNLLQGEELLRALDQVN

The nature of experiment [7]: ATG_PBREM_CIS: Attagene CIS-FACTORIAL HepG2 Assay for human Phenobarbital-responsive Enhancer Module (PBREM) (AID 2282955; active = hit-call score of the fitted dose curve at least 0.9, where 1 is the maximum; inactive = score below 0.9). As to conditions: HepG2 PBREM cis-reporter, Attagene multiplexed transcription; actives raise or lower the signal. In outline:
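Multiplexed cis-reporter readout in human hepatoma HepG2 cells; PBREM-regulated transcript quantified after 24 h exposure by fluorescent RT-PCR fragment analysis. Signal changes up or down fitted relative to DMSO.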

Experiment [8] in a line: ATG_PPRE_CIS: Attagene CIS-FACTORIAL HepG2 Assay for human Peroxisome Proliferator-activated Response Element (PPRE) (AID 2282958; active = hit-call score of the fitted dose curve at least 0.9, where 1 is the maximum; inactive = score below 0.9). As to conditions: HepG2 PPRE cis-element reporter, Attagene transcription factor profiling; actives raise or lower the signal. An outline of the steps:
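DMSO served as negative control and baseline for bidirectional curve fitting. Signal came from PPRE-regulated reporter mRNA in HepG2 cells, measured 24 h post-dosing by RT-PCR, 6-FAM primer extension and capillary electrophoresis.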

Experiment [9] is described as follows: ATG_M_19_TRANS: Attagene TRANS-FACTORIAL HepG2 Assay for M19 Transcription Factor (Internal Marker) (AID 2282974). As to conditions: HepG2 Attagene TRANS-FACTORIAL M19 internal marker reporter. An outline of the steps: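 Multiplexed TRANS format: HepG2 liver cells bearing transient GAL4-UAS reporter units, chemical treatment 24 h, reporter transcripts quantified by RT-PCR plus capillary electrophoresis. DMSO defines baseline.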

The nature of experiment [10]: ATG_M_06_TRANS: Attagene TRANS-FACTORIAL HepG2 Assay for M06 Transcription Factor (Internal Marker) (AID 2282983).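 Also: reporter transcript level by RT-PCR then capillary electrophoresis fluorescence.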 As to conditions: HepG2 Attagene TRANS M06 internal marker reporter. An outline of the steps:
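Background control endpoint: reporter mRNA from transiently transfected HepG2 after 24 h dosing, detected by RT-PCR with capillary electrophoresis fluorescence. Analysed for gain versus DMSO.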

Experiment [11] is described as follows: ATG_M_32_TRANS: Attagene TRANS-FACTORIAL HepG2 Assay for M32 Transcription Factor (Internal Marker) (AID 2282984).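 Also: transcript level of a background control reporter unit measured by RT-PCR and capillary electrophoresis.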 The note with it: HepG2 Attagene TRANS M32 internal marker reporter. In outline:
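After 24 h dosing of transfected HepG2 cells, total RNA was reverse-transcribed, reporter sequences PCR-amplified, 6-FAM labelled by primer extension and HpaI-digested before capillary electrophoresis. Signal increase over DMSO was fitted.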

The nature of experiment [12]: ATG_NFI_CIS: Attagene CIS-FACTORIAL HepG2 Assay for human Nuclear Factor I (NFI) (AID 2282989; active = hit-call score of the fitted dose curve at least 0.9, where 1 is the maximum; inactive = score below 0.9). The note with it: HepG2 cis-regulatory reporter, NFI response element transcription; actives raise or lower the signal. In outline: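 Read-out: reporter mRNA via RT-PCR plus capillary electrophoresis with fluorescence detection. Transiently transfected HepG2 (endogenous TF activity on cis promoters), 24 h compound exposure; gain or loss of signal fitted against DMSO.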

For experiment [13], the target named is Peroxisome proliferator-activated receptor gamma (Homo sapiens) (UniProt P37231). Nature of the experiment: ATG_PPARg_TRANS: Attagene TRANS-FACTORIAL HepG2 Assay for human Peroxisome Proliferator-activated Receptor-gamma (PPARg) (AID 2283007). In outline:
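Chimeric NR-Gal4 transactivation is measured in transiently transfected HepG2 cells by reporter mRNA induction at 24 h. Detection uses RT-PCR with fluorescent labelling and capillary electrophoresis; DMSO defines baseline.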

Experiment [14] addresses Retinoic acid receptor RXR-alpha (Homo sapiens) (UniProt P19793). Nature of the experiment: ATG_RXRa_TRANS: Attagene TRANS-FACTORIAL HepG2 Assay for human Retinoid X Receptor alpha (RXRa) (AID 2283012). An outline of the steps: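 Measures exogenous chimeric NR-GAL4 activity in transfected HepG2 liver cells after 24 h of dosing. Induced reporter mRNA was detected by RT-PCR with capillary electrophoresis, and gain of signal was analysed against DMSO.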

Experiment [15] has as its target Cellular tumor antigen p53 (Homo sapiens) (UniProt P04637). Nature of the experiment: TOX21_p53_BLA_p2_ratio: Tox21 HCT-116 p53 Agonism Beta-lactamase Assay, Ratio, Phase 2 (AID 2283592). An outline of the steps: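 Plated HCT116 p53-bla cells (4000/well) received compound after 5 h, then 16 h at 37C/5% CO2. CCF4-AM added, 2 h RT. Ratio of 460 to 530 nm emission taken as the p53 reporter signal.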

The target is the same in experiment [16]. Put plainly: TOX21_p53_BLA_p5_ratio: Tox21 HCT-116 p53 Agonism Beta-lactamase Assay, Ratio, Phase 5 (AID 2283599). An outline of the steps:
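HCT-116 cells carrying a p53-inducible beta-lactamase reporter were seeded at 4000 cells/well and dosed after 5 h with compound in DMSO (217-fold dilution). After 16 h at 37C, CCF4-AM substrate was added for 2 h, and the 460/530 nm emission ratio was scored as gain-of-signal versus DMSO.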

Experiment [17] in a line: TOX21_p53_BLA_p5_viability: Viability Assessment in the Tox21 HCT-116 p53 Agonism Beta-lactamase Assay, Phase 5 (AID 2283600). In outline:
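Workflow: seed 4000 cells per well, wait 5 h, add compounds (DMSO, 217-fold dilution), incubate 16 h, load CCF4-AM 2 h, add CellTiter-Glo, read luminescence after 30 min.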

In experiment [18] the target is Cellular tumor antigen p53 (Homo sapiens) (UniProt P04637). Nature of the experiment: TOX21_p53_BLA_p4_ratio: Tox21 HCT-116 p53 Agonism Beta-lactamase Assay, Ratio, Phase 4 (AID 2283601). In outline:
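HCT116 cells carrying an inducible beta-lactamase reporter were plated at 4000 cells/well, rested 5 h, then exposed to compounds in DMSO (217-fold dilution) for 16 h at 37C. CCF4-AM substrate was loaded 2 h at room temperature; 460/530 nm emission ratio scored gain-of-signal versus DMSO.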

The nature of experiment [19]: ACEA_ER_AUC_viability: ACEA Biosciences xCELLigence Real-Time Cell Analysis on Estrogen Receptor Agonism for Viability (AID 2283782).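 Also: hit means loss of impedance signal meaning reduced cell growth or viability.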 An outline of the steps: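 Continuous-exposure impedance cell analysis uses T-47D cells in charcoal-stripped serum, eight 1:4 dilutions topping at 100 uM final, biological duplicate. Area under the growth curve at 80 h is fitted against DMSO baseline.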

Experiment [20] has as its target human Retinoid X Receptor beta (RXRb), RXRB (gene 6257) (UniProt P28702). Nature of the experiment: ATG_RXRb_TRANS: Attagene TRANS-FACTORIAL HepG2 Assay for human Retinoid X Receptor beta (RXRb) (AID 2283013). In outline: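 Chimeric receptor-Gal4 activity was assessed in transiently transfected human HepG2 cells after 24 h exposure. Transcripts from GAL4-UAS reporters were quantified by fluorescent RT-PCR and capillary electrophoresis, with DMSO as negative control and baseline.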

Chain of Peroxisome proliferator-activated receptor gamma (Homo sapiens) (P37231 whole entry, looked up, the tested form may be a part): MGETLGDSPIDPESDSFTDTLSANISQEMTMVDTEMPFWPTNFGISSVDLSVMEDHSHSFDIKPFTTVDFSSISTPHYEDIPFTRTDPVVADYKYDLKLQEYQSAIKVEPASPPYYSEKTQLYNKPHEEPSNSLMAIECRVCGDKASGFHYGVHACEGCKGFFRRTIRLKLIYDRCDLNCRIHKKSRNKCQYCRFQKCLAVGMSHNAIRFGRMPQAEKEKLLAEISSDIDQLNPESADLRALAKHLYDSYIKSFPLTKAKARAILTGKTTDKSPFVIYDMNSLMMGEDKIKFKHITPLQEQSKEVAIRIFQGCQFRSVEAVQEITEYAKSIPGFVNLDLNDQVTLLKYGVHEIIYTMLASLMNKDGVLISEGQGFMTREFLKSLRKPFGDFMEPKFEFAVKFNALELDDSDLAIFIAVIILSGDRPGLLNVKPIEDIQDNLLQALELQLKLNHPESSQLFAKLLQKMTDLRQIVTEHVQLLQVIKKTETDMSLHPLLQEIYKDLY
Chain of human Retinoid X Receptor beta (RXRb), RXRB (gene 6257) (P28702 whole entry, looked up, the tested form may be a part): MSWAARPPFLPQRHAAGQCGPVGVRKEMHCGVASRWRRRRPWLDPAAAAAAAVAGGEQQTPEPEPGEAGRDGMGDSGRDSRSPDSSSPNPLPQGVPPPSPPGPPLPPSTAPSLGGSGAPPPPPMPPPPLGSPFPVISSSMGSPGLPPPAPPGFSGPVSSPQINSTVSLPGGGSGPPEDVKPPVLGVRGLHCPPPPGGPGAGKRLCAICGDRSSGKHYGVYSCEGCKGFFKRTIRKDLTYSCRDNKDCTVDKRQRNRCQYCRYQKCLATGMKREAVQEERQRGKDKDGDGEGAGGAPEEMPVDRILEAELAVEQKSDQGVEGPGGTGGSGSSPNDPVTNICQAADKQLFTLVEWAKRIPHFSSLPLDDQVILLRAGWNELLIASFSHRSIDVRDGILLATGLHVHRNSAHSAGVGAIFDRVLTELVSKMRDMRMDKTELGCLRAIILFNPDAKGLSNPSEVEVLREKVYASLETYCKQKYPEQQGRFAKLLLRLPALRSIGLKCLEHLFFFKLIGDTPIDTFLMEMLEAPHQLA
Chain of Cellular tumor antigen p53 (Homo sapiens) (P04637 whole entry, looked up): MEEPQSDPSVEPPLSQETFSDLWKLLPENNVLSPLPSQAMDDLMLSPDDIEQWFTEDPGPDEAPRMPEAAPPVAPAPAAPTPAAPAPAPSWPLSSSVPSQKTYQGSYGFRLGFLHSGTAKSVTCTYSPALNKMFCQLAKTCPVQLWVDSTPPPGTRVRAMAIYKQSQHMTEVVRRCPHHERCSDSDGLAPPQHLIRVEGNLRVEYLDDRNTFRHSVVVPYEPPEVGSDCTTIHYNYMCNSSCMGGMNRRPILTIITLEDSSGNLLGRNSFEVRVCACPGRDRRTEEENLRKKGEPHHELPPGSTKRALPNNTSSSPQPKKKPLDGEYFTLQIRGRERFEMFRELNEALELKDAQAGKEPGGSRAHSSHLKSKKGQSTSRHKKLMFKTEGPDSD
Chain of Aryl hydrocarbon receptor (Homo sapiens) (P35869 whole entry, looked up): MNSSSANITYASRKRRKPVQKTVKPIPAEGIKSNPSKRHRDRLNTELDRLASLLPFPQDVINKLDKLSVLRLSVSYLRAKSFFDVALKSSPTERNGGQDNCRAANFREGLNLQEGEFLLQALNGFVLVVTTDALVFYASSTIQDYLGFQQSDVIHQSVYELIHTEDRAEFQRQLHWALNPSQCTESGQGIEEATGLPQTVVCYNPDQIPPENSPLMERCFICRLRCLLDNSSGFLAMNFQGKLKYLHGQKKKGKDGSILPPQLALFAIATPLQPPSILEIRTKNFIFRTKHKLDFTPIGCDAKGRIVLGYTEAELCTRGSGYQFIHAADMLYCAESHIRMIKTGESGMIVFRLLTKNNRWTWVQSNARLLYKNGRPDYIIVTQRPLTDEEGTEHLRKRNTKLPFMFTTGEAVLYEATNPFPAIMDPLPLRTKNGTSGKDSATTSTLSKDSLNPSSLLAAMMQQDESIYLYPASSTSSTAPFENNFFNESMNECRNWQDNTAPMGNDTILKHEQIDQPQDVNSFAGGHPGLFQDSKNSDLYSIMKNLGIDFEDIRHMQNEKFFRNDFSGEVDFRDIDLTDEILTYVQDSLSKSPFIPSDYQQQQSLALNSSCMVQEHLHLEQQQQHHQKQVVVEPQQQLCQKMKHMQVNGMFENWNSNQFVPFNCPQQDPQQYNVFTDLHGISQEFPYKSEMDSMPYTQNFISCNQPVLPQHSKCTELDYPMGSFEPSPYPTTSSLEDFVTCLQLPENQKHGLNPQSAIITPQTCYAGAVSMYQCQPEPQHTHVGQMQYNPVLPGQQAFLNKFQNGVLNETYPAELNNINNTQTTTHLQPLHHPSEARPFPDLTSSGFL
Chain of Retinoic acid receptor RXR-alpha (Homo sapiens) (P19793 whole entry, looked up, the tested form may be a part): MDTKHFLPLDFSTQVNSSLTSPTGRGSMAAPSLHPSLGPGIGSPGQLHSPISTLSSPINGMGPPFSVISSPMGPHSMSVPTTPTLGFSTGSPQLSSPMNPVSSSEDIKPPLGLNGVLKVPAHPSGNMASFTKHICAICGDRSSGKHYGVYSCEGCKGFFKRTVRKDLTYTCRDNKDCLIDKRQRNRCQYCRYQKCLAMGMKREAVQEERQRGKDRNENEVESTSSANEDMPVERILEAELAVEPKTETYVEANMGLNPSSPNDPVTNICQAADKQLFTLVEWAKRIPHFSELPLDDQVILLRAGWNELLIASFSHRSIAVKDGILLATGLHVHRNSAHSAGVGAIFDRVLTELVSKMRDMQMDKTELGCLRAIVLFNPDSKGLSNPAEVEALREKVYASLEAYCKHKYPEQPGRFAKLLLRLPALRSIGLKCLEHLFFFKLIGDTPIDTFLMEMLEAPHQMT

As to `N#Cc1cccc(C#N)c1`, the call in experiment [1], in [2], in [3], in experiment [4], in experiment [5] and in experiment [6] was inactive. Besides, the result in experiment [7], in experiment [8], in experiment [9], in experiment [10], in [11] and in [12] was inactive. For the same compound, the outcome in [13], in experiment [14], in experiment [15], in experiment [16], in experiment [17] and in experiment [18] was inactive. In addition, the call in experiment [19] was inactive.
For `CCC[N+](=O)[O-]`, the half-maximal activity concentration (AC50) – broadly, the midpoint of the concentration-response curve, whichever way the signal moves – in experiment [1] was 68.9 µM (active). The compound was called inactive in experiment [2], in experiment [3], in experiment [4], in [6], in experiment [7] and in experiment [8]. For the same compound, the compound was called inactive in [9], in experiment [10], in experiment [11], in [12], in experiment [15] and in experiment [16]. Moreover, the outcome in [17], in [18] and in [19] was inactive.
For `Cc1ccccc1CCl`, the result in experiment [1], in experiment [2], in experiment [3], in experiment [4], in experiment [5] and in [6] was inactive. Further, the result in experiment [7], in experiment [8], in experiment [10], in experiment [11], in [12] and in [13] was inactive. The compound was called inactive in experiment [14], in experiment [20], in [15], in experiment [16], in experiment [17] and in experiment [18]. Moreover, the compound was classed as inactive in [19].
Turning to `CC(C)(Cl)Cl`, the compound was called inactive in experiment [1], in experiment [3], in [4], in experiment [5], in experiment [6] and in [7]. In addition, the outcome in experiment [8], in experiment [9], in experiment [11], in [13], in [15] and in experiment [16] was inactive. Also, the call in experiment [17], in experiment [18] and in [19] was inactive.
On to `CC(C)CCCCCCCOP(=O)(Oc1ccccc1)Oc1ccccc1`, for which the compound was classed as inactive in experiment [1], in experiment [3], in [4], in experiment [5], in experiment [6] and in experiment [7]. The result in [8], in [10], in [11], in [12], in [20] and in experiment [15] was inactive. Moreover, the outcome in experiment [16], in [17], in experiment [18] and in [19] was inactive. Also, the AC50 in experiment [13] was 7.95 µM (active).
Take `O=[N+]([O-])c1cc(C(F)(F)F)c(Cl)c([N+](=O)[O-])c1Cl`: the compound was called inactive in [1], in experiment [4], in experiment [5], in experiment [6], in experiment [8] and in experiment [10]. Moreover, the AC50 in experiment [3] was 5.43 µM (active); in [12], 6.17 µM (active); in experiment [13] it was 8.34 µM (active); in experiment [15], 13.3 µM (active); in experiment [16], 21 µM (active); in [17], 46.1 µM (active). Further, in experiment [18], the AC50 is 21.9 µM (active).
Consider `S=c1[nH]c2ccccc2[nH]1`, for which the compound was called inactive in [2], in [3], in experiment [4], in experiment [5], in experiment [6] and in experiment [7]. Also, the compound was called inactive in [10], in [12], in [13], in [20], in [17] and in [18]. In addition, the result in experiment [19] was inactive.
Consider `C=Cc1cccc(CCl)c1`, for which the outcome in experiment [1], in experiment [2], in experiment [4], in experiment [7], in [9] and in experiment [11] was inactive. The result in experiment [12], in experiment [20], in experiment [15], in experiment [17] and in experiment [18] was inactive. The AC50 in experiment [5] is 100 µM (active).
